Nine molecules from PubChem BioAssay (Tox21) can be followed below.

Records with an inconclusive call do not appear. A number with no mark means an inactive call. Activity calls are given as the source filed them. Unless noted, the call rests on the fitted dose curve; in most records, active means well fitted curve in the direction sought with a large enough effect in the repeat runs; inconclusive means weak or mixed curves; inactive means no such curve, though single readings can be large; an effect the other way counts as inactive or inconclusive.

Test [1] in a line: qHTS assay to identify small molecule agonists of the peroxisome proliferator-activated receptor delta (PPARd) signaling pathway - cell viability counter screen (AID 743211). Further: nearly all actives have a fitted effect of over 55% in size. Further: potency means the concentration at half of the fitted maximal effect. In short, it runs like this: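 In the same wells used for beta-lactamase reporter measurement, cytotoxicity is scored by CellTiter-Glo. HEK293H PPARd-bla cells receive compound for 17 h at 37C following a 5 h settling period.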

Test [2] concerns the target Peroxisome proliferator-activated receptor delta (Homo sapiens) (UniProt Q03181). Briefly: qHTS assay to identify small molecule agonists of the peroxisome proliferator-activated receptor delta (PPARd) signaling pathway (AID 743212; calls by dose curve). In short, it runs like this: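 GeneBLAzer UAS-bla HEK293H cells carrying a PPARδ construct were exposed to compounds at 37 °C. Beta-lactamase activity was read by FRET fluorescence after 2 h at room temperature with LiveBLAzer B/G substrate.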

A short description of test [3]: qHTS assay to identify small molecule agonists of the farnesoid-X-receptor (FXR) signaling pathway - cell viability counter screen (AID 743218). Further: nearly all actives have a fitted effect of over 45% in size. In short, it runs like this: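 FXR-UAS-bla HEK 293T cells, plated 5 h at 37 C, were exposed to compounds for 16 h at 37 C. CellTiter-Glo was then added to the same wells as the bla readout; luminescence read after 30 min at room temperature.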

In test [4] the target is Bile acid receptor (Homo sapiens) (UniProt Q96RI1). As to the kind of experiment: qHTS assay to identify small molecule agonists of the farnesoid-X-receptor (FXR) signaling pathway (AID 743220; active means well fitted activation curve with a large enough effect in the signal ratio in the repeat runs, not every such curve was filed as active; the % refers to the signal ratio). In short, it runs like this:
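Beta-lactamase reporter under UAS control in GeneBLAzer FXR HEK 293T cells (5000/well) measured with LiveBLAzer FRET substrate after 2 h at room temperature. Compound exposure lasted 16 h at 37C.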

A short description of test [5]: qHTS assay to identify small molecule antagonists of the farnesoid-X-receptor (FXR) signaling pathway - cell viability counter screen (AID 743221; active means well fitted cell-killing curve with a large enough effect in the repeat runs, not every such curve was filed as active; further: nearly all actives have a fitted effect of over 50% in size). In short, it runs like this:
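Here viability was scored by luminescence after CellTiter-Glo addition to wells already read for beta-lactamase. Prior treatment: compound plus CDCA (50 uM final), 16 h, 37 C, HEK 293T FXR-bla cells.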

In test [6] the target is Vitamin D3 receptor (Homo sapiens) (UniProt P11473). Briefly: qHTS assay to identify small molecule agonists of the vitamin D receptor (VDR) signaling pathway (AID 743222; calls by dose curve). In short, it runs like this: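 VDR-bla cells were plated 4 h at 37C/5% CO2, then exposed to compounds in DMSO for 16 h. After LiveBLAzer B/G FRET substrate addition and 2 h at room temperature, beta-lactamase reporter fluorescence was read.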
Chain of Vitamin D3 receptor (Homo sapiens) (P11473 whole entry, looked up): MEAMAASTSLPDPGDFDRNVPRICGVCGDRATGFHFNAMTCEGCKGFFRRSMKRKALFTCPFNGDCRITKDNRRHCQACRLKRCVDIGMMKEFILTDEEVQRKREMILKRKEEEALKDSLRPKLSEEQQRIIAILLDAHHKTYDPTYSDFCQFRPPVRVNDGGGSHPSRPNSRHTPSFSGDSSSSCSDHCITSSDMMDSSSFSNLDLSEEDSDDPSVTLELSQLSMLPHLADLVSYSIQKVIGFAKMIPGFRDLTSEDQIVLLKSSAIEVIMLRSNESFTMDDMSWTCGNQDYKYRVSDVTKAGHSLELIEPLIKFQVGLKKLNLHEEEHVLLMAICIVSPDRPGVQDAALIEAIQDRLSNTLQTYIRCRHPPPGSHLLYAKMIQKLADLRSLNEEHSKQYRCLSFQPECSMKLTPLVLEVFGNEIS

For test [7] the target is unchanged. As to the kind of experiment: qHTS assay to identify small molecule antagonists of the vitamin D receptor (VDR) signaling pathway (AID 743223; active means well fitted inhibition curve with a large enough effect in the signal ratio in the repeat runs, not every such curve was filed as active; the % refers to the signal ratio). In short, it runs like this: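 Inhibition of agonist-driven VDR signalling is scored in VDR-bla cells: 3 nM final 1alpha,25-dihydroxyvitamin D3 plus compound, 16 h at 37C, then beta-lactamase detection by FRET substrate fluorescence after 2 h.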

Test [8] can be described thus: qHTS assay to identify small molecule agonists of the endoplasmic reticulum stress response signaling pathway (AID 1159516; active means well fitted activation curve with a large enough effect in the signal ratio in the repeat runs, not every such curve was filed as active; the % refers to the signal ratio; further: potency means the concentration at half of the fitted maximal effect). In short, it runs like this:
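CellSensor ESRE-bla HeLa cells, carrying a beta-lactamase reporter driven by the ER stress response element, were plated overnight and exposed to compounds for 5 hr at 37 C. Reporter activity was read as FRET substrate fluorescence after 2 hr at room temperature.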

Test [9] is described as follows: qHTS assay to identify small molecule agonists of the endoplasmic reticulum stress response signaling pathway - cell viability counter screen (AID 1159517; calls by dose curve; further: series mostly up to about 61 µM; nearly all actives have a fitted effect of over 50% in size). In short, it runs like this: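 ESRE-bla HeLa cells, 1,500 per well, seeded overnight then treated with compounds for 5 hr at 37 C. After the beta-lactamase read, viability in the same wells is measured by CellTiter-Glo luminescence after 30 min at room temperature.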

Test [10] can be described thus: qHTS assay to identify small molecule antagonists of the retinoid-related orphan receptor gamma (ROR-gamma) signaling pathway - cell viability counter screen (AID 1159520). Further: nearly all actives have a fitted effect of over 50% in size. Further: potency means the concentration at half of the fitted maximal effect. In short, it runs like this:
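Tet-on ROR gamma CHO cells were given compounds for 2 hr, then doxycycline hyclate at 1 uM final, and incubated 16 hr at 37 C. Viability was measured as ATP content by CellTiter-Glo luminescence.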

The nature of test [11]: qHTS assay to identify small molecule agonists of the AP-1 signaling pathway - cell viability counter screen (AID 1159525; calls by dose curve; further: nearly all actives have a fitted effect of over 55% in size). In short, it runs like this:
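AP-1-bla ME-180 cells in Opti-MEM with 0.5% dialyzed FBS, compound exposure 5 h at 37 C in 15-point titration. Viability read in the same wells as ATP content by CellTiter-Glo luminescence, normalised to tetra-n-octylammonium bromide and DMSO controls.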

The nature of test [12]: qHTS assay to identify small molecule agonists of the AP-1 signaling pathway (AID 1159526; calls by dose curve).
The nature of test [13]: qHTS assay to identify small molecule agonists of the RXR signaling pathway - cell viability counter screen (AID 1159529). Further: nearly all actives have a fitted effect of over 50% in size. Further: potency means the concentration at half of the fitted maximal effect. In short, it runs like this:
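Compounds dissolved in DMSO were pinned onto HEK 293T cells carrying a beta-lactamase reporter under RXR-alpha control and incubated 16 hr. Cytotoxicity was then quantified by CellTiter-Glo luminescence.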

A short description of test [14]: qHTS assay to identify small molecule antagonists of the peroxisome proliferator-activated receptor delta (PPARd) signaling pathway - cell viability counter screen (AID 743213). Further: nearly all actives have a fitted effect of over 50% in size. Further: potency means the concentration at half of the fitted maximal effect. In short, it runs like this:
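Agonist-stimulated (L165041, 300 nM final) HEK293H PPARd UAS-bla cells are exposed to compounds for 17 h at 37 C, and ATP-based luminescence (CellTiter-Glo) from the same wells reports cytotoxicity.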

In test [15] the target is Bile acid receptor (Homo sapiens) (UniProt Q96RI1). Briefly: qHTS assay to identify small molecule antagonists of the farnesoid-X-receptor (FXR) signaling pathway (AID 743217; active means well fitted inhibition curve with a large enough effect in the signal ratio in the repeat runs, not every such curve was filed as active; the % refers to the signal ratio). In short, it runs like this:
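FXR-UAS-bla HEK 293T cells pre-incubated 5 h at 37 °C, then exposed to compounds with chenodeoxycholic acid (50 uM final) for 16 h at 37 °C. Beta-lactamase reporter read by LiveBLAzer B/G FRET substrate fluorescence after 2 h at room temperature.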

A short description of test [16]: qHTS assay to identify small molecule antagonists of the vitamin D receptor (VDR) signaling pathway - cell viability counter screen (AID 743225). Further: nearly all actives have a fitted effect of over 50% in size. In short, it runs like this:
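Compounds were pinned onto VDR-bla HEK 293T cells together with 1-alpha,25-dihydroxyvitamin D3 at 3 nM final. After 16 h at 37C and 5% CO2 plus the reporter readout, cell viability was measured by CellTiter-Glo luminescence (30 min, room temperature).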

The nature of test [17]: qHTS assay to identify small molecule agonists of the vitamin D receptor (VDR) signaling pathway - cell viability counter screen (AID 743224). In short, it runs like this: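 VDR-bla cells were preincubated 4 h at 37C/5% CO2, then exposed to compounds for 16 h. After the 2 h room-temperature bla FRET read, CellTiter-Glo was added to the same wells and luminescence read after 30 min.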

For test [18], the target named is Peroxisome proliferator-activated receptor delta (Homo sapiens) (UniProt Q03181). Briefly: qHTS assay to identify small molecule antagonists of the peroxisome proliferator-activated receptor delta (PPARd) signaling pathway (AID 743215; active means well fitted inhibition curve with a large enough effect in the signal ratio in the repeat runs, not every such curve was filed as active; the % refers to the signal ratio; further: series mostly up to about 62 µM). In short, it runs like this: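 PPARd UAS-bla HEK293H cells were pre-incubated 5 h at 37 C, then given test compounds in DMSO plus agonist L165041 (300 nM final). After 17 h at 37 C, beta-lactamase FRET substrate was added; fluorescence read after 2 h at room temperature.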
Chain of Peroxisome proliferator-activated receptor delta (Homo sapiens) (Q03181 whole entry, looked up): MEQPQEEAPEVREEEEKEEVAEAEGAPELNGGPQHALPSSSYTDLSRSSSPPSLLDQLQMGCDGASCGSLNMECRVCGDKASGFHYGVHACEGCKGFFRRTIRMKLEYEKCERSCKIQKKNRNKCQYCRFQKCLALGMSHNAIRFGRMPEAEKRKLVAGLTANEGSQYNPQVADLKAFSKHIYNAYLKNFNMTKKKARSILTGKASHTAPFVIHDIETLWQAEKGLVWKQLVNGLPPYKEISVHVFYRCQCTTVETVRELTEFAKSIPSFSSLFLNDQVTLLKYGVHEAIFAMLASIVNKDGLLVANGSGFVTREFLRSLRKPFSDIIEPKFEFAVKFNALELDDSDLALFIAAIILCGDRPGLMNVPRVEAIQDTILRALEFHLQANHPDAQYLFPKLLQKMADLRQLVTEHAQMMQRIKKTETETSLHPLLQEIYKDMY

In test [19] the target is Nuclear receptor ROR-gamma (Homo sapiens) (UniProt P51449). Briefly: qHTS assay to identify small molecule antagonists of the retinoid-related orphan receptor gamma (ROR-gamma) signaling pathway (AID 1159521; further: nearly all actives have a fitted effect of over 50% in size; further: potency means the concentration at half of the fitted maximal effect). In short, it runs like this: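 Test compounds were applied to Tet-on RORγ CHO cells 2 h ahead of doxycycline hyclate (1 uM final). Luciferase reporter activity was quantified by luminescence after 16 h at 37 C and 5% CO2.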

In test [20] the target is Retinoic acid receptor RXR-alpha (Homo sapiens) (UniProt P19793). As to the kind of experiment: qHTS assay to identify small molecule agonists of the RXR signaling pathway (AID 1159527; calls by dose curve; further: nearly all actives have a fitted effect of over 35% in size). In short, it runs like this:
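Using 9-cis retinoic acid as the reference agonist, chemicals were tested in HEK 293T cells […] for 16 hr; substrate loading lasted 2 hr at room temperature.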

Chain of Bile acid receptor (Homo sapiens) (Q96RI1 whole entry, looked up): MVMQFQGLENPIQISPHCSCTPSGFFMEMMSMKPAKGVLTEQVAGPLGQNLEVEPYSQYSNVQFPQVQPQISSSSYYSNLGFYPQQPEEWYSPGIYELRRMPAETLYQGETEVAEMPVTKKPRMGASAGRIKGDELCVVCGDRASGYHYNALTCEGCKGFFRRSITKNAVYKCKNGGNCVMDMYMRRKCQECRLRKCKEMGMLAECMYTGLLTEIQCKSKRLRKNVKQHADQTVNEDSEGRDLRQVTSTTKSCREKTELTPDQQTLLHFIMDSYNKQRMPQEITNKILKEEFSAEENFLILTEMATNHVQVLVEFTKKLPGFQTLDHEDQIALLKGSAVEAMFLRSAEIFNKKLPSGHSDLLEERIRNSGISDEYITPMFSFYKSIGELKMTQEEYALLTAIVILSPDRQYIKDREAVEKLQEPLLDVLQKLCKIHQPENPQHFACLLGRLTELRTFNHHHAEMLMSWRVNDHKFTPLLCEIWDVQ
Chain of Retinoic acid receptor RXR-alpha (Homo sapiens) (P19793 whole entry, looked up): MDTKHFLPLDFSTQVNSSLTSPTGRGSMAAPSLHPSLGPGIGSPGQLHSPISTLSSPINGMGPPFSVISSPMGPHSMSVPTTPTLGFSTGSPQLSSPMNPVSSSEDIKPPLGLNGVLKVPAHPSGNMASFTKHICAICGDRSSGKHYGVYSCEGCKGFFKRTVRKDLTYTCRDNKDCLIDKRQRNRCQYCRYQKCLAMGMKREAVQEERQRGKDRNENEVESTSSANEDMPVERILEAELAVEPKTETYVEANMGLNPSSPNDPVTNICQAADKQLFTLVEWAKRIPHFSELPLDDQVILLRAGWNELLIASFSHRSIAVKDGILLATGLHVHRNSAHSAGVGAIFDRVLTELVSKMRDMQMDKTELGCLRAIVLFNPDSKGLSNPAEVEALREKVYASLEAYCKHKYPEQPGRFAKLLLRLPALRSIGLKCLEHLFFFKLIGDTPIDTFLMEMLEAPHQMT

Regarding `CCNc1nc(NC(C)CC)nc(OC)n1` (centres undefined), the Potency result in [1], in test [3], in [4], in [5], in test [6] and in [7] was “inactive” in each case. The Potency result in [8], in [9], in test [10], in test [11], in test [12] and in test [13] was “inactive” in each case. Also, the molecule was classed as inactive in [2].
Turning to `CC(C)N=C(N)/N=C(\N)Nc1ccc(Cl)cc1`, the outcome in [2] was inactive. Moreover, in test [14], the Potency is 11.9 µM (active). Further, the Potency entry in test [15], in [4], in test [6], in test [16], in test [8] and in test [9] was “inactive” in each case. In addition, the Potency entry in test [10], in [11], in test [12] and in [13] was “inactive” throughout.
On to `O=C1OC(OC(=O)c2cccnc2Nc2cccc(C(F)(F)F)c2)c2ccccc21` (centres undefined), for which the Potency result in test [1], in test [14], in test [3], in [5], in test [6] and in test [17] was “inactive” each time. Moreover, the Potency result in test [8], in test [9], in test [10], in test [11] and in test [13] was “inactive” each time.
Turning to `CCC(C)(C)c1cc(O)c(C(C)(C)CC)cc1O`, in test [2], the call was inactive. In addition, the Potency entry in test [14], in test [18], in [5], in [6], in test [16] and in test [9] was “inactive” in each case. Moreover, the Potency result in test [11], in test [12] and in [20] was “inactive” throughout. Further, the Potency in test [8] is 3.89 µM (active); in [10], 24.3 µM (active); in test [19] it was 24.3 µM (active).
On to `CC(=O)Oc1ccc(C2(c3ccc(OC(C)=O)cc3)C(=O)Nc3ccccc32)cc1`, for which the Potency entry in test [1], in test [14], in test [18], in test [3], in test [5] and in test [7] was “inactive” in each case. In addition, the Potency result in [16], in [8], in [9], in test [10], in [19] and in [20] was “inactive” in each case. Besides, in test [13], the Potency result is “inactive”. The outcome in test [2] was inactive.
Consider `Cc1ccc(CCn2c3c(c4cc(Cl)ccc42)CN(C)CC3)cn1`, for which the Potency result in test [18], in test [4], in test [17], in test [8], in test [9] and in test [10] was “inactive” in each case. For the same molecule, the Potency entry in [19], in test [11] and in test [12] was “inactive” in each case. In addition, the Potency in [13] is 16.9 µM (active).
For the molecule `CCCCCCCCCCCCCCCC`, the Potency entry in [1], in test [14], in test [18], in test [3], in [5] and in test [17] was “inactive” in each case. Further, the Potency entry in [16], in test [8], in test [9], in test [10], in [11] and in [12] was “inactive” in each case. In addition, the Potency result in test [13] was “inactive”. The result in test [2] was inactive.
`CCCCOc1ccc(C(=O)CCN2CCCCC2)cc1`: the Potency in [1] is 11.9 µM (active); in test [10] it was 26.6 µM (active). Further, the outcome in test [2] was inactive. Also, the Potency entry in [14], in test [18], in [15], in [3], in test [4] and in test [16] was “inactive” each time. In addition, the Potency result in [8], in test [9], in test [11] and in test [12] was “inactive” throughout.
On to `COc1cccc(CCc2ccccc2OCC(CN(C)C)OC(=O)CCC(=O)O)c1` (centres undefined), for which the molecule was classed as inactive in test [2]. The Potency entry in [18], in test [15], in test [3], in test [4], in test [6] and in [7] was “inactive” each time. Moreover, the Potency result in test [17], in [8], in [9], in test [10], in test [11] and in test [12] was “inactive” each time. Further, in test [13], the Potency entry was “inactive”.
